About 4,700 (1.2%) of roughly 390,000 compounds were called active. Where a call stands in place of a potency, no number is given. Not shown: some 4% with an inconclusive outcome. Calls come from the whole dose curve; as a rule, active = well fitted inhibition curve with a large enough effect; inconclusive = small, poorly fitted or top-dose-only effect, or another doubt; inactive = no such curve, though single readings can be large or run the other way. Many of the other results were omitted from the sample, so actives are more common in it than they were.
Potency is the fitted concentration of half-maximal effect.

Sequence of DNA polymerase eta (Homo sapiens) (Q9Y253 whole entry, looked up): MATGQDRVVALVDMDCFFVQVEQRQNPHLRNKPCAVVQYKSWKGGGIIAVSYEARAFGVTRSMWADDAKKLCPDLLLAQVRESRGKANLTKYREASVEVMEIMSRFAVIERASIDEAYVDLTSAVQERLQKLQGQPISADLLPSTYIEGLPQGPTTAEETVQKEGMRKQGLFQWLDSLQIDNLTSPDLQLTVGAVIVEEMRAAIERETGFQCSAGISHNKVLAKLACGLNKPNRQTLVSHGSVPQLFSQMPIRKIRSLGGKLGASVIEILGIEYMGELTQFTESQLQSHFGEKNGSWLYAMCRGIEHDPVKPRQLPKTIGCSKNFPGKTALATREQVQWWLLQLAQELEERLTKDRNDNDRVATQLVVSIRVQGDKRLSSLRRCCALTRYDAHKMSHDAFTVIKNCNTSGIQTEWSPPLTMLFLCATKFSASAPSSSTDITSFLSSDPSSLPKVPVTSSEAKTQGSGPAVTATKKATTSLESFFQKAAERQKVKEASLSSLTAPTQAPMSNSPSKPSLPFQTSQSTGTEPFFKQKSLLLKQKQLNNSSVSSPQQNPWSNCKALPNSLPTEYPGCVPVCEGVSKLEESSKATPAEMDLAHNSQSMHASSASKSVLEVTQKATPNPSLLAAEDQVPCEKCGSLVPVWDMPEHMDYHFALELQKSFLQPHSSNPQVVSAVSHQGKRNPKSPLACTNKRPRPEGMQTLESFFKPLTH

The assay addresses DNA polymerase eta (Homo sapiens) (UniProt Q9Y253). In words: qHTS for Inhibitors of Polymerase Eta. Conditions: recombinant Pol eta, fluorescent DNA replication assay; series mostly up to 114 µM. The essentials:
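Fluorescent replication assay: 50 nM final substrate added after a 15 min room-temperature compound preincubation with 10 nM enzyme. Signal taken at 0 min and again at 10 min.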
Consider `O=C(CSc1nc2nccnc2c(=O)n1CCc1c[nH]c2ccccc12)Nc1ccccc1F`, for which the Potency result is “inactive”.
The result for `COc1cc(NC(=O)CSc2nc3nc(C)c(Cc4ccc(C)cc4)c(C)n3n2)cc(OC)c1OC` reads “inactive”; that for `CC(C)CCNC(=O)CSc1nc2ccccc2nc1Cc1ccc(Cl)cc1`, “inactive”; that for `Cc1ccc(N(Cc2cc(=O)[nH]c3ccccc23)C(=O)CCl)cc1`, 56.2 µM (active).
Next, `COc1ccccc1NC(=O)CN1C(=O)c2ccccc2Sc2ccc(C(=O)N3CCCC3)cc21`: 79.4 µM (active); `Cc1ccccc1NC(=O)CN1C(=O)C(C)(C)c2ccccc21`: “inactive”.
The result for `COc1ccccc1CNC(=O)c1ccc(-n2c(C)cc3c2CCCC3)cc1` reads “inactive”.
On to `O=C(Nc1ccc(F)cc1)c1cccnc1N1CCOCC1`, for which the Potency entry is “inactive”.
Consider `Cc1ccc(C(=O)NCCSc2c(C)[nH]c3ccccc23)cc1C`, for which the Potency entry was “inactive”.
Next, `COc1cc(/C=C2/C(=O)NN(c3cccc(Cl)c3)C2=O)cc(Br)c1O`: 89.1 µM (active); `Clc1ccc(CSc2nncn3c2cc2occc23)cc1`: “inactive”; `Cc1cc(C)c(NC(=O)CCc2c(C)nc3c(c(C)nn3C(C)(C)C)c2C)c(C)c1`: “inactive”.
The result for `COc1ccc(/C=C/c2noc(-c3ccccc3O)n2)cc1OC` reads “inactive”.
The result for `Cc1c(C(=O)N(C)C)sc2c1c(=O)n(-c1ccc(F)cc1)c(=O)n2CC(=O)N(C)c1ccccc1` reads “inactive”; that for `Cc1ccc(C(=O)O)cc1-c1ccc(/C=C2\SC(=O)N(CC(=O)Nc3ccc4c(c3)OCO4)C2=O)o1`, 4.47 µM (active).
For `O=C(COc1ccc2c(C(F)(F)F)cc(=O)oc2c1)Nc1ccc2c(c1)OCCO2`, the Potency result was “inactive”.
Turning to `CCCN(CCC)C(=O)C(Cc1ccccc1)NS(=O)(=O)c1ccc2c(c1)c(=O)n(C)c(=O)n2C` (stereo not given), the Potency result was “inactive”.
As for `Cc1nc2nc(SCC(=O)NCc3ccco3)nn2c(C)c1Cc1ccccc1`, the Potency was 44.7 µM (active).
Next, `Cc1ccc2nc(SCC(=O)Nc3cccc4ccccc34)nc(=O)n2c1`: “inactive”.
Next, `COc1cc(Cl)ccc1Nc1ncc(C(=O)N2CCN(c3ccccc3OC)CC2)c2ccccc12`: “inactive”; `C=CCC1(C#N)C(=S)NC(C)=C(C(=O)OCC)C1c1ccccc1` (stereo not given): “inactive”.
Next, `CCOc1ccc(NC(=O)c2cc3c(=O)n(Cc4cccs4)ccc3nc2C)cc1`: “inactive”.
In the case of `COc1ccc(CNC(=O)CSc2n[nH]c(-c3ccc(F)cc3)n2)cc1`, the Potency entry is “inactive”.
Next, `CSc1ccc(CCNC(=O)c2cnn(-c3ccccc3)c2-n2cccc2)cc1`: “inactive”.
As to `CCN(C(=O)Cn1cc(S(=O)(=O)N2CCN(c3ccccc3F)CC2)c2ccccc2c1=O)c1ccc(C)c(C)c1`, the Potency result is “inactive”.
For `CC1=C(C(=O)Nc2ccccc2)C(c2ccc(C)cc2)n2nc(SCc3ccccc3C)nc2N1` (stereo not given), the Potency result was “inactive”.
The result for `CC(=O)c1ccc(NC(=O)CSc2nc(-c3ccccc3F)nc3c2c(=O)n(C)c(=O)n3C)cc1` reads “inactive”.
The result for `O=C(COC(=O)c1cc(S(=O)(=O)N2CCOCC2)ccc1Cl)NCCc1ccccc1` reads “inactive”; that for `Cc1ccccc1CNC(=O)C(=O)NCC(c1cccs1)S(=O)(=O)c1cccs1` (stereo not given), “inactive”.
Take `CCOC(=O)c1c(SCC(=O)Nc2cccc(C)c2C)nc(=O)[nH]c1C`: the Potency entry was “inactive”.
Next, `COc1ccc(N2C(=O)CC(Nc3ccc(F)cc3)C2=O)c([N+](=O)[O-])c1` (stereo not given): “inactive”; `COC(=O)c1sc(-c2ccc(C(C)(C)C)cc2)cc1NC(=O)/C=C/C(=O)O`: 79.4 µM (active); `Cc1cc(C)c(NC(=O)CSc2nc3nccnc3c(=O)n2CCc2c[nH]c3ccccc23)c(C)c1`: “inactive”.
Next, `Cn1c(=O)sc2cc(NS(=O)(=O)c3ccc(C(C)(C)C)cc3)ccc21`: “inactive”; `COc1ccccc1CNC(=O)c1ccc(NC(=O)N2CC(C)Sc3ccccc32)cc1` (stereo not given): “inactive”.
Next, `O=C(NCCc1ccc(Cl)cc1)c1ccc2c(c1)N(Cc1ccc(F)cc1)C(=O)CS2`: “inactive”; `Cc1c(C(=O)N2CCCC2)oc2c1-c1nn(CC(=O)NCc3ccc(OC(C)C)cc3)cc1CC2`: “inactive”.
On to `CCc1cccc(NC(=O)c2cnc(N3CCOCC3)c3ccccc23)c1`, for which the Potency entry was “inactive”.
The result for `Cc1ccc(C)c(N2CCN(C(=O)Cn3ncc4c(=O)oc5ccc(C)cc5c43)CC2)c1` reads “inactive”; that for `CCOc1ccc(CNC(=O)c2cc(-c3ccc(Cl)s3)nc3ccccc23)cc1`, “inactive”; that for `O=C1Nc2ccc([N+](=O)[O-])cc2C1=Nc1cccc(CO)c1`, 20 µM (active).
The result for `COc1cccc(CNS(=O)(=O)c2ccc3c(c2)CC(C)N3C(=O)C2CCC2)c1` (stereo not given) reads “inactive”; that for `NC1CCN(O)C1=O` (stereo not given), “inactive”.
Next, `N#Cc1c(-c2ccccc2)nc(SCc2cccc(C(F)(F)F)c2)[nH]c1=O`: 89.1 µM (active).
Regarding `CCN(CC)c1ccc(NC(=O)Cn2nc3c(cc2=O)CCCC3)c(C)c1`, the Potency result is “inactive”.
Next, `COC(=O)Nc1ccc(S(=O)(=O)Nc2cc(OC)nc(OC)n2)cc1`: “inactive”; `Cc1ccc(-c2nc(SCc3ccc(Br)cc3)n3[nH]c(=O)cc3n2)cc1`: 20 µM (active).
The result for `COc1ccc(N2CCN(C3CCCCC3NS(=O)(=O)c3ccccc3)CC2)cc1` (stereo not given) reads “inactive”; that for `COc1ccc(C(=O)Nc2cccc(/C=C(/CCC(=O)O)c3nc4ccccc4s3)c2)cc1`, 39.8 µM (active).
The result for `COc1ccc(Cn2c(C(=O)O)c(CNCc3cccc(OC)c3)c3ccc(C)cc32)cc1` reads “inactive”; that for `COc1ccc(CCNC(=O)c2ccc(CSCc3ccc(C)cc3)o2)cc1OC`, “inactive”; that for `Cc1cc(C)c2oc(C(=O)Nc3ccc(S(=O)(=O)N4CCCCCC4)cc3)cc(=O)c2c1`, “inactive”.
With `Cc1ccc(S(=O)(=O)N2[C@@H](c3ccccc3F)C(C(=O)O)=CC[C@H]2c2ccc(Cl)cc2)cc1`, the Potency entry was “inactive”.
The result for `COc1ccc(Nc2ncc3c(n2)CCN(C(=O)OC(C)(C)C)C3)cc1` reads “inactive”; that for `COc1ccc(/C=C/C(=O)c2cc(Br)ccc(=O)c2O)cc1`, 31.6 µM (active).
Next, `Cc1cc(O)c(C(c2ccccc2)N2CCN(c3ccccc3F)CC2)c(=O)n1Cc1ccco1` (stereo not given): “inactive”; `COc1ccc(S(=O)(=O)Nc2cc3c(C(=O)OC(C)C)c(C)oc3c3ccccc23)cc1`: “inactive”.
On to `C#CCOCCOCCOCCNc1nc(N2CCN(C(=O)C([C@@H](C)CC)n3cc(C(N)COC(=O)C(F)(F)F)nn3)CC2)nc(N2CCN(C(=O)[C@H](CCCCN)n3cc(C(N)CC(C)C)nn3)CC2)n1` (stereo not given in full), for which the Potency result was “inactive”.
Next, `O=C(N/N=C/c1ccc(OCC2COCCO2)cc1)c1ccc(Br)cc1` (stereo not given): “inactive”; `COc1ccc(-c2cn3c(C)c(C(=O)Nc4cc(C)cc(C)c4)sc3n2)cc1`: “inactive”; `O=C(CCS(=O)(=O)c1ccc2c(c1)NC(=O)CO2)Nc1cccc(C(F)(F)F)c1`: “inactive”.
Next, `O=C(CSc1cn(CC(=O)N2CCOCC2)c2ccccc12)Nc1ccccc1`: “inactive”; `COc1ccc(S(=O)(=O)NCCSc2nnnn2-c2ccccc2)cc1`: “inactive”; `COc1ccc(CCNCc2c(C(=O)O)c(C)n(Cc3cccc(C)c3)c2C)cc1OC`: “inactive”.
The result for `O=C(CN1C(=O)c2cccc3cccc1c23)Nc1ccccc1` reads 50.1 µM (active); that for `COc1ccccc1N1CCN(CCCNC(=O)c2cnn(-c3ccccc3Cl)c2C2CCN(C(=O)OC(C)(C)C)CC2)CC1`, “inactive”.
In the case of `Cc1ccc(S(=O)(=O)c2c(Nc3cccc(Cl)c3)sc(C(=O)c3ccc4c(c3)OCO4)c2N)cc1`, the Potency entry was “inactive”.
Next, `Cc1nnc(SCC(=O)Nc2ccc(S(=O)(=O)Nc3ccc(Cl)nn3)cc2)s1`: 20 µM (active); `O=C(CC1N=C2c3ccccc3N=C(SCc3ccc(F)cc3)N2C1=O)NCc1cccs1` (stereo not given): “inactive”.
Next, `CCOC(=O)c1c(C)[nH]c(C)c1S(=O)(=O)N(C)CC(=O)N1CCN(c2ccccc2)CC1`: “inactive”; `CCOc1ccc(NC(=O)CCC(=O)N2CC(C)Oc3ccc(C)cc32)cc1` (stereo not given): “inactive”.
The result for `NC1=CC(=O)C(=O)c2cccnc21` reads 8.91 µM (active); that for `Cc1ccc(C)c(CNC(=O)c2cc3ccccn3n2)c1`, “inactive”; that for `Cc1ccc(NC(=O)CN2C(=O)CC(C)Sc3ccccc32)c(C)c1` (stereo not given), “inactive”.
In the case of `COc1ccc(-c2nc3c4ccccc4n(CC(=O)Nc4ccc(C(C)=O)cc4)c(=O)n3n2)cc1`, the Potency entry is “inactive”.
On to `CCOC(=O)c1c(NC(=O)/C(C#N)=C/c2ccccc2)sc2c1CCC2`, for which the Potency entry was “inactive”.
Next, `O=C(C1=C(O)C(=O)N(CCOCCO)C1c1ccccn1)c1cccs1` (stereo not given): “inactive”; `Cc1c(CCC(=O)N[C@@H](CC(C)C)C(=O)O)c(=O)oc2c(C)c3oc4c(c3cc12)CCCC4`: “inactive”; `CC(=O)c1ccc(NC(=O)CSc2nnc(NC(=O)Nc3ccccc3)s2)cc1`: “inactive”.
Next, `Cc1ccccc1S(=O)(=O)N1[C@@H](c2cccc(Cl)c2)C(C(=O)O)=CC[C@H]1c1ccc(Cl)cc1`: 89.1 µM (active).
The result for `COc1cc(Cl)c(NC(=O)C(NS(=O)(=O)c2cccs2)C(C)C)c(OC)c1` (stereo not given) reads “inactive”; that for `O=C(c1ccc(CS(=O)(=O)c2ccccc2)o1)N1CCN(c2ccccc2)CC1`, 50.1 µM (active); that for `Cc1ccc(NC(=O)Cn2cnc3nc4c(cc3c2=O)CCCC4)cc1Cl`, “inactive”.
With `Cc1cc(-c2n[nH]c(=S)n2/N=C/C(Br)=C/c2ccccc2)n[nH]1`, the Potency was 14.1 µM (active).
With `O=C(NCc1ccccc1)c1cc(-c2cccc(Cl)c2)on1`, the Potency entry was “inactive”.

The values are drawn from PubChem BioAssay AID588591 (National Center for Advancing Translational Sciences (NCATS), 2011).
